A short description of test [1]: rapamycin-like changes in RPL19A-GFP expression – cell-based, S. cerevisiae, multiplex flow cytometry, primary screen (AID 1862; in the data active = percent of DMSO control GFP below about 86%;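 note: lower values mimic rapamycin by blocking the RPL19A rise seen in DMSO cells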). As to conditions: S. cerevisiae RPL19A-GFP strain, flow cytometry fluorescence, 3 h; at 10 µM; stronger effect = lower value. For orientation: Flow cytometry measures light scatter and fluorescence of single cells or particles in a stream.
A short description of test [2]: TOR pathway GLN3 branch reporter MEP2-GFP changes – S. cerevisiae, multiplex flow cytometry, primary screen (AID 1867;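 active = GFP response, as percent of the DMSO control, above the screen-wide mean plus 3 SD, about 139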;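 note: median GFP channel fluorescence of barcode-gated MEP2-GFP cells measured by flow cytometry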). As to conditions: S. cerevisiae MEP2-GFP strain, 3 h, at 10 µM, stronger effect = higher value, 100% means same as DMSO wells.
A short description of test [3]: TOR pathway RTG branch CIT2 reporter changes – S. cerevisiae, GFP fusion, multiplex flow cytometry, primary screen (AID 1870;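 active = percent response above a set limit, the screen-wide mean plus 3 SD, cut at about 130% in these data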;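 note: barcoded CIT2-GFP strain pooled with four other GFP strains with rapamycin as positive control; median GFP fluorescence per well over plate mean of DMSO wells so 100% = DMSO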). Conditions: S. cerevisiae CIT2-GFP expression, 3 h, at 10 µM, stronger effect = higher value.
The nature of test [4]: TOR pathway LAP4-GFP level changes – S. cerevisiae, multiplex flow cytometry, primary screen (AID 1873;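 active = GFP signal, as percent of the solvent control, above the screen mean plus 3 SD, about 149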). Conditions: S. cerevisiae LAP4-GFP expression, 3 h, at 10 µM, stronger effect = higher value.
The nature of test [5]: yeast AGP1-GFP level changes, GLN3 branch – cell-based, multiplex flow cytometry, S. cerevisiae, primary screen (AID 1887;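 active = GFP signal above the screen-wide mean plus 3 SD, that is over about 124.5% of the solvent control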;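 note: AGP1-GFP fusion strain of S. cerevisiae within a five-strain barcoded multiplex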). Conditions: 3 h, at 10 µM, stronger effect = higher value.
Test [6] can be described thus: reduced mouse 2C T cell binding to pMHC/ICAM-1 vesicles – MLPCN validation set, flow cytometry, LFA-1/ICAM-1 modulator project, pilot screen (AID 2523;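 active = response below a set limit, under 55% cells CD8-positive and vesicle-bound, and CD8 cells' 90th-percentile brightness under 279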;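 for vesicle binding response: mean PE anti-B7-1 fluorescence of CD8+ cells relative to row control; 100% = QL9-loaded vesicles with DMSO vehicle in the same plate row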). Conditions: 2C mouse CD8+ T cells, at 7 µM, stronger effect = lower value; double positive events: measured here: CD8+/vesicle+ event percentage.
In test [7] the target is Integrin beta-1 (Homo sapiens) + Integrin alpha-4 (Homo sapiens) (UniProt P13612+P05556). The experiment in a line: alpha4beta1 integrin LIBS antibody binding reduction – U937 cells, HUTS-21 mAb, flow cytometry, validation set, VLA-4 allosteric modulator project, pilot screen (AID 2674;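 active = inhibition above 50%, about 3 SD of the validation set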;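 note: antibody binding induced by the VLA-4 ligand LDV present at three times its Kd; 0% = LDV ligand with antibody and no compound and 100% = antibody without LDV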). Conditions: HUTS-21 LIBS mAb binding, at 6.7 µM, stronger effect = higher value, binding induced by LDV ligand.
Sequence of Integrin beta-1 (Homo sapiens) + Integrin alpha-4 (Homo sapiens) (P05556 whole entry, looked up): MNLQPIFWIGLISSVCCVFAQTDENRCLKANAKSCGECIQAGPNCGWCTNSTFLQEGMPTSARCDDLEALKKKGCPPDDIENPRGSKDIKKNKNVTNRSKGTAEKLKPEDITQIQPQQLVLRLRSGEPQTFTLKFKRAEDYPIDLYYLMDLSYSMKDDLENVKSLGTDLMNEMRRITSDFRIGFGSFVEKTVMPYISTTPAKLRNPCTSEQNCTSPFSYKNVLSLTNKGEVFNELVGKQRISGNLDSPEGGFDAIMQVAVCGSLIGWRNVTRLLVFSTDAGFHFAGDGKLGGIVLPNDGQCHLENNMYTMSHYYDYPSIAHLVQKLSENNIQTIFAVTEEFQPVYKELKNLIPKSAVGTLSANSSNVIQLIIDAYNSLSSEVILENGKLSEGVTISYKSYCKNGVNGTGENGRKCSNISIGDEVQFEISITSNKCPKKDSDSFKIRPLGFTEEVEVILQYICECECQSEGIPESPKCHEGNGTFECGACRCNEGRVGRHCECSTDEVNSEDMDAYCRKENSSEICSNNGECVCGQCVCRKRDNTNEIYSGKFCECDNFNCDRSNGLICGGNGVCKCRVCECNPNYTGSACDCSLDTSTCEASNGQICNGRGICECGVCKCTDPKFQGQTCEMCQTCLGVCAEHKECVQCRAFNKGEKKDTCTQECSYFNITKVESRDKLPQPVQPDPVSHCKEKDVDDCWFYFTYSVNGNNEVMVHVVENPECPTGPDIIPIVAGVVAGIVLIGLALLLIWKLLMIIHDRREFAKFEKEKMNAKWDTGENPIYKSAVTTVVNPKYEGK
Sequence of Integrin beta-1 (Homo sapiens) + Integrin alpha-4 (Homo sapiens) (P13612 whole entry, looked up): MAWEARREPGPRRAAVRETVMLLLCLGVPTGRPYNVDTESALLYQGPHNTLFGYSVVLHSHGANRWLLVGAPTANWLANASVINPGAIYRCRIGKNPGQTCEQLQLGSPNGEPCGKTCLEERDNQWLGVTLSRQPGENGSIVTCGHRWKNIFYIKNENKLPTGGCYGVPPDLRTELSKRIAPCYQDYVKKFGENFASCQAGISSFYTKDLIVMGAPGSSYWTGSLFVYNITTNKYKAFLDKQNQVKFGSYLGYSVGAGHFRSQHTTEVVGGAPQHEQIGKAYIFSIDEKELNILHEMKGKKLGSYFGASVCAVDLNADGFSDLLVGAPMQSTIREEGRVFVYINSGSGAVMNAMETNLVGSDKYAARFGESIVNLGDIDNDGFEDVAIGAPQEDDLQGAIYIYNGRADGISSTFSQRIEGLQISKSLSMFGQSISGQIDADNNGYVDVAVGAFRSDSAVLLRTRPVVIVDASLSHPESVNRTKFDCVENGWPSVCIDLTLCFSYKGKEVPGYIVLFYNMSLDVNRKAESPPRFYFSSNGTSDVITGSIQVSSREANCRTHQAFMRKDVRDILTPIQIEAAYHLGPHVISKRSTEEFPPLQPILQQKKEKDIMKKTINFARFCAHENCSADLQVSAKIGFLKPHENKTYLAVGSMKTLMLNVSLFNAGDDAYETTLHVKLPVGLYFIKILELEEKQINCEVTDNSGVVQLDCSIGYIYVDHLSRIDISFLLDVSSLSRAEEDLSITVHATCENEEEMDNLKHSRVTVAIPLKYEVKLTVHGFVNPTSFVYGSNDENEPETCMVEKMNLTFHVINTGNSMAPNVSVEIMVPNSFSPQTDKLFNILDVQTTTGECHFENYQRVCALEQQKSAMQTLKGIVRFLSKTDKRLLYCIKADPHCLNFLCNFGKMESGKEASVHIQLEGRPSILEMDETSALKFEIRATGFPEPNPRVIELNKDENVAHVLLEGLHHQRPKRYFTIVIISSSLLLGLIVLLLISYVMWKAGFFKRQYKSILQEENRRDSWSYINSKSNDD

Test [8] in a line: calorie-restriction mimetic ROS inhibitors, yeast – validation compound set, pilot screen (AID 2706;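 active = superoxide response below 65% of plate, a cut near 3 SD across the whole screen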;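 note: yeast exposed to compound for one week at 30 degrees C before staining; 100% = mean of all compound wells on the same plate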). As to conditions: S. cerevisiae aging, superoxide DHE fluorescence; at 10 µM; stronger effect = lower value.
Test [9] concerns the target Beta-adrenergic receptor kinase 1 (Homo sapiens) (UniProt P25098). Description: GRK2 binders displacing RNA aptamer, biochemical, validation, human GRK2, bead flow cytometry (AID 488806;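 active = aptamer binding inhibition above 30%, about 3 SD of noise from non-fluorescent compounds; inactive = inhibition at or below 30%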). Conditions: bead-bound GRK2, FAM-aptamer displacement, at 10 µM, stronger effect = higher value.
Test [10] addresses Beta-2 adrenergic receptor (Homo sapiens) (UniProt P07550). Description: agonist-induced loss of surface beta2AR – cell-based, FAP fluorogen, flow cytometry, validation set, pilot screen (AID 504459).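 Note: agonist-driven loss of surface beta2AR via internalization measured by FAP dye flow cytometry.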 Conditions: Am2.2-beta2AR cells, at 10 µM, stronger effect = higher value.
In test [11] the target is AP-2 complex subunit beta (Homo sapiens) (UniProt P63010). The experiment in a line: beta-arrestin/AP2 interaction blockers – biochemical, validation set, GST-AP2 beads, flow cytometry, pilot screen (AID 504541;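 active = inhibition above 54%, about 3 SD of non-fluorescent compounds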;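 note: AP2 carries R879A mutation and is captured from E. coli lysate; bead-bound FITC arrestin peptide fluorescence measuring arrestin peptide binding to AP2; 0% = DMSO wells and 100% = excess unlabeled arrestin peptide control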). As to conditions: FITC arrestin peptide, at 10 µM, stronger effect = higher value, AP2 beta2 appendage fragment, R879A mutant.
Sequence of AP-2 complex subunit beta (Homo sapiens) (P63010 whole entry, looked up, the tested form may be a part, one chain of several): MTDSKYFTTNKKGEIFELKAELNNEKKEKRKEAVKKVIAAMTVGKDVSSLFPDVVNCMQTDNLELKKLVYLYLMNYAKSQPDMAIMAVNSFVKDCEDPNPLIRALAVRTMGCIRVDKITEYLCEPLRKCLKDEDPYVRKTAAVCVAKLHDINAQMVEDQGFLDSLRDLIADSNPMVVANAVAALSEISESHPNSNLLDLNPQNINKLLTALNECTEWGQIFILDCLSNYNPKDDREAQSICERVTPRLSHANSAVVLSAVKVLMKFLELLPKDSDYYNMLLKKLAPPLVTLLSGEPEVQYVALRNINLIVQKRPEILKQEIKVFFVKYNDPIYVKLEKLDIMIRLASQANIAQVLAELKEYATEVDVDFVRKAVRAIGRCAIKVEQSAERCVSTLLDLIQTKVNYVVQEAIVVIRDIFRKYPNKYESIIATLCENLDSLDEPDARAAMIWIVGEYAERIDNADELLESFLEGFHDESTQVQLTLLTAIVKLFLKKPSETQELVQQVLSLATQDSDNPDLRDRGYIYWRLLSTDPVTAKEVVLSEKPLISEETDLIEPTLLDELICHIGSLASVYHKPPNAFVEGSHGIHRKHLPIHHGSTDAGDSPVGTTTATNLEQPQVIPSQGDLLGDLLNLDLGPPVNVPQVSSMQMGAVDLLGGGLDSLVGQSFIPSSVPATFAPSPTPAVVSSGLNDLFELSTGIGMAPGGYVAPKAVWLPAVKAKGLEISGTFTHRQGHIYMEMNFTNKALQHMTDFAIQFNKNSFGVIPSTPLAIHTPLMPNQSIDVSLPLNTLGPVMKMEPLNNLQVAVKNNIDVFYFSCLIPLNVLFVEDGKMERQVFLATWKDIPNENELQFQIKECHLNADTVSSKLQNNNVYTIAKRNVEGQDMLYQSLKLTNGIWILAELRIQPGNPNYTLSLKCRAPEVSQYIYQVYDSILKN
Test [12] can be described thus: cytosolic pH regulators acting via V-ATPase – S. cerevisiae, pHLuorin, HTS validation (AID 504600; in the data active = response above about 15%;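 note: plate controls were DMSO for no effect and reference compound for full effect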). Conditions: V-ATPase proton transport, at 10 µM, stronger effect = higher value.
The subject of test [13] is anti-desmoglein-3 scFv antibody binding to human DSG3. Description: blockers of pathogenic pemphigus antibody–desmoglein-3 binding – biochemical, validation compound set, bead-based, flow cytometry, pilot screen (AID 588368;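 active = binding below the plate cutoff, the plate median minus 3 SD, with a reading above zero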;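 note: signal is the median channel fluorescence of bead-bound GFP antibody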). As to conditions: Protein G beads, DSG3-Fc, scFv-GFP binding, at 10 µM, stronger effect = lower value.
Test [14] in a line: Nile Red efflux blockade in pump-expressing yeast – validation compound set, multiplex, phenotypic, pilot screen (AID 588506;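 active = efflux inhibition above 0.42, the validation set average plus 4 SD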;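 note: Nile Red retained in cells so higher fluorescence means more efflux inhibition; 0 = negative control wells and 1 = enniatin B 25 µM full block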). Conditions: S. cerevisiae pump-expressing triplex, Nile Red efflux flow cytometry; at 10 µM; stronger effect = higher value; the pumps come from Candida albicans.
Test [15] deals with ATP-binding cassette sub-family B member 6 (Homo sapiens) (UniProt Q9NP58). The experiment in a line: blockers of ABCB6-driven porphyrin uptake – K562-ABCB6 cells, flow cytometry, validation set, pilot screen (AID 588550;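 active = inhibition above the screen-wide mean plus 3 SD, about 51%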;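 note: 0% = DMSO wells and 100% = benzethonium chloride 70 µM positive control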). As to conditions: K562-ABCB6 porphyrin accumulation, 1 h, at 10 µM, stronger effect = higher value.
Sequence of ATP-binding cassette sub-family B member 6 (Homo sapiens) (Q9NP58 whole entry, looked up): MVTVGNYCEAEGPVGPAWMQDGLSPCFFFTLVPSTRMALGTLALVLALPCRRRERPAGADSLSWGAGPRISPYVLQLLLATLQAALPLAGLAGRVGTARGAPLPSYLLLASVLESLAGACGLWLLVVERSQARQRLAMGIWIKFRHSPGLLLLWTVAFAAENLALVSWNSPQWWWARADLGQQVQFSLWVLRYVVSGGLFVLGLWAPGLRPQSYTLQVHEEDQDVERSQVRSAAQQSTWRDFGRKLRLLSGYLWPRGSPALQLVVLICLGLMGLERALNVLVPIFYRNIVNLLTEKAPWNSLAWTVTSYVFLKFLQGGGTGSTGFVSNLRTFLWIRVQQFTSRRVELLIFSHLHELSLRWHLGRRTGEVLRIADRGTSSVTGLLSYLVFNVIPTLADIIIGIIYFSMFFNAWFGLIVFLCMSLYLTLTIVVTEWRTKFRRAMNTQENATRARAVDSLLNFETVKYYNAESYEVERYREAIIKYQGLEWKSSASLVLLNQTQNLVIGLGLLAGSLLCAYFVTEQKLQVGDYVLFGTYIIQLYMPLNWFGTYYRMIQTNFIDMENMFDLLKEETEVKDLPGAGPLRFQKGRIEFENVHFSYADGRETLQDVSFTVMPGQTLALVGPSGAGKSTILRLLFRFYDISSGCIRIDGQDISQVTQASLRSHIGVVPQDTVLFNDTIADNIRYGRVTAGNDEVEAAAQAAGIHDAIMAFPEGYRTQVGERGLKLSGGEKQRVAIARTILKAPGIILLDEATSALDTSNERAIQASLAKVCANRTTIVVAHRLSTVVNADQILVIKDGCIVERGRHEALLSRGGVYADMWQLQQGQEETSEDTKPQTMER
A short description of test [16]: AML differentiation inducers, ER-HoxA9 marrow cells – cell-based, GFP/MAC1 double positive, flow cytometry, validation set, primary screen (AID 588685;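 active = differentiation response of at least 50%, scaled between solvent and reference control, from cells with both markers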;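 note: compound exposure lasts four days before antibody staining and flow analysis; 0% = DMSO wells and 100% = 5 µM fulvestrant positive control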). Conditions: stronger effect = higher value, normalized: vehicle 0, fulvestrant 100.

Five molecules from PubChem BioAssay can be followed below.

Structures are written as SMILES. Results filed as inconclusive are left out. Active and inactive are the calls of the source.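 Rule for the calls, unless noted: active = percent response above 42, roughly 3 SD of non-fluorescent test compounds; inactive = the rest.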

Sequence of Beta-adrenergic receptor kinase 1 (Homo sapiens) (P25098 whole entry, looked up): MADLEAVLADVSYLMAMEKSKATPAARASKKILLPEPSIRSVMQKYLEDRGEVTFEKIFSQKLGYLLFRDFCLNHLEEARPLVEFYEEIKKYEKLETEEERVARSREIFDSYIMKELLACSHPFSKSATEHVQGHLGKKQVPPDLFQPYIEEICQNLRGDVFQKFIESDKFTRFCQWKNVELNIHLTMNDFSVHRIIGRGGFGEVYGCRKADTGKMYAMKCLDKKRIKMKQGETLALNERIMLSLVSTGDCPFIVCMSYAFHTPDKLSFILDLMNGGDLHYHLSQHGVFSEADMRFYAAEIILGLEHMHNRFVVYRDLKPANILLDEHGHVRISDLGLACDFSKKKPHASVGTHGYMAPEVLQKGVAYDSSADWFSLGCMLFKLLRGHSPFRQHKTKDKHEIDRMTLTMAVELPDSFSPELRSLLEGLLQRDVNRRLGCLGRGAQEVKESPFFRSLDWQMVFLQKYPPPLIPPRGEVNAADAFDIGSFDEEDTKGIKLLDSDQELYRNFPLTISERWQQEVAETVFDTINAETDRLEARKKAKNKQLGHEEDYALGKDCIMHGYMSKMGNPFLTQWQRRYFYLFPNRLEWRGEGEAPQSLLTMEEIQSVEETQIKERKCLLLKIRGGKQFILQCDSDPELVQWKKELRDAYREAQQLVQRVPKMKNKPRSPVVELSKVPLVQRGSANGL
Sequence of Beta-2 adrenergic receptor (Homo sapiens) (P07550 whole entry, looked up): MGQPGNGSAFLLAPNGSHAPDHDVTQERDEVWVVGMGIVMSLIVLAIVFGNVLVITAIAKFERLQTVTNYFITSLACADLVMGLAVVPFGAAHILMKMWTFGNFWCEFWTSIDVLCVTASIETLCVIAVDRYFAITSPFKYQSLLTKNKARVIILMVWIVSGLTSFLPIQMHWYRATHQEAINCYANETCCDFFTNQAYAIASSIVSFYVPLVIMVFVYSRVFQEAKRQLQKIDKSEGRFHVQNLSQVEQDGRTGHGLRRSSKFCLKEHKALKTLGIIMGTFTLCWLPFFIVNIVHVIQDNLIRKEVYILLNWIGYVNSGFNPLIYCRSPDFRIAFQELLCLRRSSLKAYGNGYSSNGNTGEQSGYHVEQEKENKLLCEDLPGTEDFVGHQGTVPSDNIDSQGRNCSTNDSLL

Turning to `CCC(C(=O)Nc1ccc2c(c1)OCCO2)c1ccccc1` (stereo not given), the percent of DMSO control GFP in test [1] is 103% (inactive). In addition, the GFP response vs DMSO in test [2] was 103% (inactive); in test [4], 113% (inactive). Besides, in test [3], the percent response of DMSO control is 101% (inactive). Besides, the GFP response, % of DMSO in test [5] is 110% (inactive). The molecule also yielded a double positive events in [6] of 58.6%. Further, in [6], the vesicle binding response was 143% (inactive). For the same molecule, the results for the inhibition in test [7], in test [11] and in test [15] were 8.29% (inactive), 3.98% (inactive) and -7% (inactive), respectively. Further, in test [8], the superoxide response (% of plate) was 96.9% (inactive). Also, the aptamer binding inhibition in test [9] is -1% (inactive). For the same molecule, the response in test [10] was 3.82% (inactive); in test [12], -0.08% (inactive). In test [13], the binding (% of control) is 101% (inactive). The efflux inhibition (fraction of control) in [14] was -0.03 (inactive). In [16], the differentiation response is -10.4% (inactive).

With `Cc1cccc(OCC(=O)Nc2ccc(C(=O)NCC(C)C)cc2)c1`, the percent of DMSO control GFP in test [1] is 102% (inactive). Moreover, the GFP response vs DMSO was 102% (inactive) in test [2] and 110% (inactive) in test [4]. Also, in test [3], the percent response of DMSO control is 98.3% (inactive). Moreover, the GFP response, % of DMSO in [5] was 115% (inactive). This molecule returned a double positive events in test [6] of 62.1%. Further, in test [6], the vesicle binding response was 156% (inactive). The inhibition in test [7] is 16.8% (inactive); in [11], -3.7% (inactive); in [15], 3% (inactive). Moreover, the superoxide response (% of plate) in test [8] is 97.4% (inactive). Besides, the aptamer binding inhibition in test [9] was 3% (inactive). Besides, the response in test [10] is -25% (inactive); in [12], 0.58% (inactive). Moreover, the binding (% of control) in test [13] was 99.3% (inactive). Moreover, the efflux inhibition (fraction of control) in test [14] was -0.09 (inactive). Also, in test [16], the differentiation response is 32.5% (inactive).

Turning to `CC1(C)CC(c2csc(N)n2)CCO1` (stereo not given), the percent of DMSO control GFP in test [1] is 103% (inactive). For the same molecule, the GFP response vs DMSO was 106% (inactive) in test [2] and 86.8% (inactive) in test [4]. Also, in test [3], the percent response of DMSO control was 106% (inactive). Besides, the GFP response, % of DMSO in test [5] was 101% (inactive). The molecule further had a double positive events in test [6] of 65.9%. The vesicle binding response in test [6] was 915% (inactive). Besides, the inhibition was 1.62% (inactive) in [7], 8.95% (inactive) in test [11] and -3% (inactive) in test [15]. Further, the superoxide response (% of plate) in test [8] is 101% (inactive). Also, in test [9], the aptamer binding inhibition is 3% (inactive). Moreover, the response was -0.12% (inactive) in [10] and -0.04% (inactive) in [12]. The binding (% of control) in [13] is 93.3% (inactive). For the same molecule, the efflux inhibition (fraction of control) in test [14] is -0.14 (inactive). Also, the differentiation response in test [16] is -4.64% (inactive).

On to `COc1cc(CNCc2ccc(OC)c(OC)c2OC)cc(OC)c1`, for which the percent of DMSO control GFP in test [1] was 105% (inactive). Besides, the GFP response vs DMSO is 110% (inactive) in [2] and 104% (inactive) in test [4]. In addition, in [3], the percent response of DMSO control is 105% (inactive). In addition, the GFP response, % of DMSO in test [5] was 112% (inactive). The molecule further yielded a double positive events in test [6] of 60.7%. Moreover, in test [6], the vesicle binding response was 178% (inactive). Further, the inhibition in test [7] was 33.8% (inactive); in test [11] it was 64.9% (active); in test [15], 1% (inactive). Also, the superoxide response (% of plate) in [8] is 106% (inactive). Moreover, the aptamer binding inhibition in [9] is 2% (inactive). Further, the figures for the response in test [10] and in [12] were -16% (inactive) and 22.7% (active), respectively. Further, the binding (% of control) in test [13] is 102% (inactive). In addition, the efflux inhibition (fraction of control) in test [14] was 0 (inactive). For the same molecule, the differentiation response in [16] was -11.9% (inactive).

For the molecule `CCN1C(=O)C(CC(=O)Nc2ccc(OC)cc2)N(CCc2ccc(F)cc2)C1=S` (stereo not given), the percent of DMSO control GFP in test [1] was 96.9% (inactive). Further, the GFP response vs DMSO in test [2] is 98.5% (inactive); in test [4], 124% (inactive). Also, the percent response of DMSO control in [3] was 93.9% (inactive). Further, the GFP response, % of DMSO in [5] was 96.2% (inactive). For the same molecule, the double positive events in test [6] is 60.7%. In addition, in test [6], the vesicle binding response was 292% (inactive). The inhibition in test [7] is -3.16% (inactive); in test [11], 50.8% (inactive); in [15], 3% (inactive). Further, the superoxide response (% of plate) in [8] is 102% (inactive). Moreover, in test [9], the aptamer binding inhibition was 2% (inactive). Besides, the response was 5.66% (inactive) in [10] and -3.51% (inactive) in test [12]. Also, the binding (% of control) in test [13] is 102% (inactive). Besides, the efflux inhibition (fraction of control) in test [14] is 0.19 (inactive). Also, in test [16], the differentiation response is 8.8% (inactive).

Broadly, the inhibition is the drop in the measured response relative to a control, in per cent.
